Test results: PubChem BioAssay (NCATS)
Results filed as inconclusive are left out. The list shows a part of the results. Calls of active or inactive are those of the source. Unless noted, calls follow the shape of the dose curve; as a rule, active = well fitted curve in the direction sought with a large enough effect; inconclusive = small, poorly fitted or top-dose-only effect, or another doubt; inactive = no such curve, though single readings can be large; an effect the other way counts as inactive or inconclusive.

Columns and labels:
[1] = molecular target: Tumor susceptibility gene 101 protein (Homo sapiens) (UniProt Q99816); assay: qHTS Assay for Iinhibitors of HIV-1 Budding by Blocking the Interaction of PTAP/TSG101: Hit Validation (AID 651600); also: nearly all actives have a fitted effect of over 70% in size; also: potency is read from the fitted curve at half-maximal effect; as to activity change, negative = inhibition: % is scaled to controls: 0 for no effect and ±100 for the full control effect
Chain of Tumor susceptibility gene 101 protein (Homo sapiens) (Q99816 whole entry, looked up, the tested form may be a part): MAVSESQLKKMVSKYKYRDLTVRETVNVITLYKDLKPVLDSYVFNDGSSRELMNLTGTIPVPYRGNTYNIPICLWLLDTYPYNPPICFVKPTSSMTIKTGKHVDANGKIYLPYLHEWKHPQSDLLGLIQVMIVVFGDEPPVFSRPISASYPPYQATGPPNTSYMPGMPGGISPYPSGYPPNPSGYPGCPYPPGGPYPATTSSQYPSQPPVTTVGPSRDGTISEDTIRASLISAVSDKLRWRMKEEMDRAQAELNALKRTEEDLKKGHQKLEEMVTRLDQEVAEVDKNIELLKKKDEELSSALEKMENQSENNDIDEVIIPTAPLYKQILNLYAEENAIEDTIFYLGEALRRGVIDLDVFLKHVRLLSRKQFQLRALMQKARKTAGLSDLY
Method in brief: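 Displacement of a FITC-labeled PTAP-motif peptide (50 nM) from the Tsg101 binding domain (10 uM) was monitored by fluorescence polarization after a 20 min room-temperature incubation.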

[2] = molecular target: Rap guanine nucleotide exchange factor 3 (Homo sapiens) (UniProt O95398); assay: Confirmatory qHTS for antagonist of cAMP-regulated guanine nucleotide exchange factor 3 (EPAC1) (AID 1645880); conditions: EPAC1 Rap1B-BODIPY-GDP exchange, fluorescence; activity, negative = inhibition: at 115 µM (top of the series); also: nearly all actives have a fitted effect of over 55% in size; also: potency is read from the fitted curve at half-maximal effect;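 as to activity, negative = inhibition: plate controls were DMSO only for no effect and full effect of the ATA control for full effect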
Chain of Rap guanine nucleotide exchange factor 3 (Homo sapiens) (O95398 whole entry, looked up): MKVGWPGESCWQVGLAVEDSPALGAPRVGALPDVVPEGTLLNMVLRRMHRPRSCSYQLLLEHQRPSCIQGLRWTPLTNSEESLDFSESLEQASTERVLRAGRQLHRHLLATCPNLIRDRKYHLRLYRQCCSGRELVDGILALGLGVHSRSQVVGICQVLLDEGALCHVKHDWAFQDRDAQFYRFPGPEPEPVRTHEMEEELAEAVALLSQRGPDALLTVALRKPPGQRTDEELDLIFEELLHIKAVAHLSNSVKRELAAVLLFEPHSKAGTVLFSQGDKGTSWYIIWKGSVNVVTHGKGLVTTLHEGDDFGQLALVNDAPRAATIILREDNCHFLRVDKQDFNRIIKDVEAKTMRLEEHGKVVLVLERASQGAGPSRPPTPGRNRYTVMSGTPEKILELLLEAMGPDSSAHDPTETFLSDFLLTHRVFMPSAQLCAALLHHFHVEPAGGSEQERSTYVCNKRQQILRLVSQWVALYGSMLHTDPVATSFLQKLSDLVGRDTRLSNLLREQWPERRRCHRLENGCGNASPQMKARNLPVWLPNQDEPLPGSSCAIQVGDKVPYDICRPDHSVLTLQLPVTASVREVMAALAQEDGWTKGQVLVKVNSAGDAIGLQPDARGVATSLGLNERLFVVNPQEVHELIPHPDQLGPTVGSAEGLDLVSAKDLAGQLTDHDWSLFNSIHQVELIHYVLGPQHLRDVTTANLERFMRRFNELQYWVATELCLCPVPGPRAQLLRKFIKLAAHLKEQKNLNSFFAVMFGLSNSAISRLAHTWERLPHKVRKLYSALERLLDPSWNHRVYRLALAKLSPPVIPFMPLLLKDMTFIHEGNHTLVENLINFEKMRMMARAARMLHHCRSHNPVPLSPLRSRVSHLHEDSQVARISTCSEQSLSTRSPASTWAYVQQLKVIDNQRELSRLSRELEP
Method in brief: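 Released BODIPY-GDP fluoresces less than Rap1-bound BODIPY-GDP; the signal is followed at 480/540 nm at 5-min intervals over 30 min, after 5 min at room temperature. Reactions contain 100 nM EPAC1, 250 nM RAP1B-BODIPY-GDP and 50 uM GDP; results are normalized to ATA and DMSO.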

[3] = molecular target: Rap guanine nucleotide exchange factor 3 (Homo sapiens) (UniProt O95398); assay: Confirmatory qHTS for agonist of cAMP-regulated guanine nucleotide exchange factor 3 (EPAC1) (AID 1645881); also: nearly all actives have a fitted effect of over 75% in size; also: potency is read from the fitted curve at half-maximal effect;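 as to activation: EPAC1 catalysed release of BODIPY-GDP from Rap1B seen as fluorescence loss; 100% = effect of cAMP agonist control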
[4] = molecular target: Rap guanine nucleotide exchange factor 4 (Homo sapiens) (UniProt Q8WZA2); assay: Confirmatory qHTS for agonist of cAMP-regulated guanine nucleotide exchange factor 4 (EPAC2) (AID 1645884);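 also: nucleotide exchange releases bodipy-GDP from Rap1 and this lowers its fluorescence; nearly all actives have a fitted effect of over 65% in size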; also: potency is read from the fitted curve at half-maximal effect; as to activation: % is scaled to controls: 0 for no effect and ±100 for the full control effect
Chain of Rap guanine nucleotide exchange factor 4 (Homo sapiens) (Q8WZA2 whole entry, looked up): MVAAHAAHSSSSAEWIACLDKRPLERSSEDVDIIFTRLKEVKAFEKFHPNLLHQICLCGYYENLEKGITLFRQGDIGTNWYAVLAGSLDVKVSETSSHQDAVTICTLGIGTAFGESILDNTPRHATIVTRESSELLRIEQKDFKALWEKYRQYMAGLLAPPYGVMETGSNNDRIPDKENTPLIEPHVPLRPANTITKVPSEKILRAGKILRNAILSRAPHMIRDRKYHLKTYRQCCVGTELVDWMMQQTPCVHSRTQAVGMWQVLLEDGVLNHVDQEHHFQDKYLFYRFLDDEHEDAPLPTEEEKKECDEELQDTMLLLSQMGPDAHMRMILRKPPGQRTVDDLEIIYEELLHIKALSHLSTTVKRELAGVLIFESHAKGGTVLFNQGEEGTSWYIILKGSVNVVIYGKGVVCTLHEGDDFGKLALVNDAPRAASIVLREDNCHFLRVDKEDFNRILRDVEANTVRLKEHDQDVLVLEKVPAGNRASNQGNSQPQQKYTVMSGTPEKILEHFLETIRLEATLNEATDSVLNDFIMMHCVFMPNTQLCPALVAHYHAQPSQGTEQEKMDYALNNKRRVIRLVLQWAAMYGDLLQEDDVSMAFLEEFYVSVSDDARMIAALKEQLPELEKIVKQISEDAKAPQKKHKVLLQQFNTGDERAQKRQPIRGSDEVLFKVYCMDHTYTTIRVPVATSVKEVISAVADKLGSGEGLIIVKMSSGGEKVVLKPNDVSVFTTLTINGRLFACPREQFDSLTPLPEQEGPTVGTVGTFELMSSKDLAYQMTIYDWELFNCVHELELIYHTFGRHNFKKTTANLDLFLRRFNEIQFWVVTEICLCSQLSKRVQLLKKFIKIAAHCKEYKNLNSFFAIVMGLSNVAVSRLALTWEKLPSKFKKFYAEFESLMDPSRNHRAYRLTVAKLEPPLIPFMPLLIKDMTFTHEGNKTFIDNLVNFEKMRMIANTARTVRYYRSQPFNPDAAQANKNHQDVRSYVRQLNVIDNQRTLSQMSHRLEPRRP

[5] = molecular target: Rap guanine nucleotide exchange factor 4 (Homo sapiens) (UniProt Q8WZA2); assay: Confirmatory qHTS for antagonist of cAMP-regulated guanine nucleotide exchange factor 4 (EPAC2) (AID 1645885); also: nearly all actives have a fitted effect of over 25% in size; also: potency is read from the fitted curve at half-maximal effect
[6] = molecular target: Rap guanine nucleotide exchange factor 3 (Homo sapiens) (UniProt O95398); assay: Counterscreen qHTS for antagonist of cAMP-regulated guanine nucleotide exchange factor 3 (EPAC1) (AID 1645888); also: % of control where 0% means no effect
Method in brief: (§1)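 Rap1B-BODIPY-GDP 250 nM + GDP 50 uM; cpds 7-pt, final 9.74 nM–152 uM (activator mode) or from 7.32 nM upwards (inhibitor mode); RT; FI 480/540 nm at 5 and 30 min, then ± cAMP, reread.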

[7] = molecular target: Rap guanine nucleotide exchange factor 3 (Homo sapiens) (UniProt O95398); assay: Counterscreen qHTS for agonist of cAMP-regulated guanine nucleotide exchange factor 3 (EPAC1) (AID 1645889); also: % of control where 0% means no effect; nearly all actives have a fitted effect of over 40% in size
Method in brief: as §1

[8] = molecular target: Tyrosyl-DNA phosphodiesterase 1 (Homo sapiens) (UniProt Q9NUW8); assay: Confirmation Assay for Inhibitors of Tyrosyl-DNA Phosphodiesterase (TDP1) (AID 489007); conditions: recombinant human TDP1 enzymatic activity, dose-response; also: potency is read from the fitted curve at half-maximal effect; nearly all actives have a fitted effect of over 40% in size
Method in brief: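 AlphaScreen read-out: streptavidin donor and anti-FITC acceptor beads (10 ug/ml) bind intact substrate, so Tdp1 removal of tyrosine-FITC lowers signal. Enzyme 1 nM, substrate 15 nM, 5 min reaction at room temperature after 15 min compound preincubation.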

[9] = AP1 Signaling Pathway (AID 357; active = well fitted curve in either direction with a large enough effect, not every such curve was filed as active;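 also: ME-180 reporter cells stimulated with EGF at its EC50 level; % is scaled to controls: 0 for no effect and ±100 for the full control effect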); conditions: ME-180 AP-1-bla reporter, EGF-induced, beta-lactamase ratio, 5 h; at 7.69 µM (top of the series) unless noted
Method in brief: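 Beta-lactamase reporter under AP-1 response element, ME-180 background. Stimulus: EC50 EGF. Compound exposure 5 h, 37 °C. Detection: CCF4, 2.5 h RT, 460/530 nm. Values: AC50 from titration.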

[10] = Stat Signaling Pathway (AID 446; active = well fitted curve in either direction with a large enough effect, not every such curve was filed as active;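 also: ME-180 cervical cancer cells given 40 pM IL-6 alongside compound; SIE-controlled beta-lactamase reporter measured as 460/530 nm FRET emission ratio; % is scaled to controls: 0 for no effect and ±100 for the full control effect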)
Method in brief: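 Overnight-plated ME-180 cells bearing a STAT Inducible Element beta-lactamase reporter; 5 h co-exposure to compound and 40 pM IL-6; values normalized to 300 pM IL-6 and 125 nM JAK inhibitor controls.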

[11] = molecular target: Glucocorticoid receptor (Homo sapiens) (UniProt P04150); assay: GR-GFP Redistribution (AID 450;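 active = compounds whose dose series gives a full or clear partial fitted curve of increased nuclear translocation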; also: potency is read from the fitted curve at half-maximal effect); conditions: U2OS GR-GFP nuclear translocation, laser cytometry, 2 h
Chain of Glucocorticoid receptor (Homo sapiens) (P04150 whole entry, looked up): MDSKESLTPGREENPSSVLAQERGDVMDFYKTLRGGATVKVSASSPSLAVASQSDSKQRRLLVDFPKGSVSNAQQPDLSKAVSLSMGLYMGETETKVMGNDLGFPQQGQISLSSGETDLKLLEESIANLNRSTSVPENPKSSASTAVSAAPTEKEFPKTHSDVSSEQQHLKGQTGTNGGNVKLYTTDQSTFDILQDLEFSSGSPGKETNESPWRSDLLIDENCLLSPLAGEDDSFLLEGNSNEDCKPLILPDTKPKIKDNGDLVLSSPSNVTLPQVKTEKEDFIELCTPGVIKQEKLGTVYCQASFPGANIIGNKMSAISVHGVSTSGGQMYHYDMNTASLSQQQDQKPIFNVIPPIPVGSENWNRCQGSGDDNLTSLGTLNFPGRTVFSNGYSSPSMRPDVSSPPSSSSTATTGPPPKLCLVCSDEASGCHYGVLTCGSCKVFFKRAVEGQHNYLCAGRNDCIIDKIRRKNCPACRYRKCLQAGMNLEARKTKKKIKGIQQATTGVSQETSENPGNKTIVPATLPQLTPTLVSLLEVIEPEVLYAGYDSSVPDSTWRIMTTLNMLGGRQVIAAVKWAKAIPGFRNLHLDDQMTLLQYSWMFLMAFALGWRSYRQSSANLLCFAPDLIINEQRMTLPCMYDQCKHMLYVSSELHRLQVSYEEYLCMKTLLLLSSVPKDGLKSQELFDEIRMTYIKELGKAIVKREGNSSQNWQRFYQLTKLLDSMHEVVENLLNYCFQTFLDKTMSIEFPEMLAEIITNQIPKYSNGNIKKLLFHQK

[12] = qHTS Assay for Identification of Small Molecule Agonists for Hypoxia Response Element Signaling Pathway (AID 914; active = well fitted activation curve with a large enough effect in the signal ratio, with a control signal flat, not every such curve was filed as active; the % refers to the signal ratio; also: potency is read from the fitted curve at half-maximal effect); conditions: ME-180 (cervical carcinoma) HRE-bla reporter, beta-lactamase ratio, CoCl2, 17 h; activation: stronger effect = higher value
Method in brief: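 Positive modulation of EC50 CoCl2-induced hypoxia response element signaling is measured in ME-180 cells with a beta-lactamase reporter. Compounds are titrated, incubation runs 17 hours, and %Activity derives from the blue/green ratio.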

[13] = molecular target: DNA polymerase eta (Homo sapiens) (UniProt Q9Y253); assay: qHTS for Inhibitors of Polymerase Eta: Confirmatory Assay for Cherry-picked Compounds (AID 720502); conditions: Pol eta primer extension, TAMRA/BHQ fluorescence, 10 min; also: potency is read from the fitted curve at half-maximal effect
Method in brief: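 Quenched-fluorescence replication assay: 10 nM Pol eta, 50 nM substrate final, 15 min compound preincubation at room temperature, 10 min kinetic reaction read at 525/598 nm.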

[14] = molecular target: ATPase family AAA domain-containing protein 5 (Homo sapiens) (UniProt Q96QE3); assay: HTS assay for small molecules that inhibit ELG1-dependent DNA repair in human embryonic kidney (HEK293T) cells expressing luciferase-tagged ELG1: Hit Confirmation (AID 624248); conditions: HEK293T ELG1-luciferase levels, luminescence; cells co-treated with 5-fluorouridine; also: potency is read from the fitted curve at half-maximal effect; nearly all actives have a fitted effect of over 55% in size
Chain of ATPase family AAA domain-containing protein 5 (Homo sapiens) (Q96QE3 whole entry, looked up, the tested form may be a part): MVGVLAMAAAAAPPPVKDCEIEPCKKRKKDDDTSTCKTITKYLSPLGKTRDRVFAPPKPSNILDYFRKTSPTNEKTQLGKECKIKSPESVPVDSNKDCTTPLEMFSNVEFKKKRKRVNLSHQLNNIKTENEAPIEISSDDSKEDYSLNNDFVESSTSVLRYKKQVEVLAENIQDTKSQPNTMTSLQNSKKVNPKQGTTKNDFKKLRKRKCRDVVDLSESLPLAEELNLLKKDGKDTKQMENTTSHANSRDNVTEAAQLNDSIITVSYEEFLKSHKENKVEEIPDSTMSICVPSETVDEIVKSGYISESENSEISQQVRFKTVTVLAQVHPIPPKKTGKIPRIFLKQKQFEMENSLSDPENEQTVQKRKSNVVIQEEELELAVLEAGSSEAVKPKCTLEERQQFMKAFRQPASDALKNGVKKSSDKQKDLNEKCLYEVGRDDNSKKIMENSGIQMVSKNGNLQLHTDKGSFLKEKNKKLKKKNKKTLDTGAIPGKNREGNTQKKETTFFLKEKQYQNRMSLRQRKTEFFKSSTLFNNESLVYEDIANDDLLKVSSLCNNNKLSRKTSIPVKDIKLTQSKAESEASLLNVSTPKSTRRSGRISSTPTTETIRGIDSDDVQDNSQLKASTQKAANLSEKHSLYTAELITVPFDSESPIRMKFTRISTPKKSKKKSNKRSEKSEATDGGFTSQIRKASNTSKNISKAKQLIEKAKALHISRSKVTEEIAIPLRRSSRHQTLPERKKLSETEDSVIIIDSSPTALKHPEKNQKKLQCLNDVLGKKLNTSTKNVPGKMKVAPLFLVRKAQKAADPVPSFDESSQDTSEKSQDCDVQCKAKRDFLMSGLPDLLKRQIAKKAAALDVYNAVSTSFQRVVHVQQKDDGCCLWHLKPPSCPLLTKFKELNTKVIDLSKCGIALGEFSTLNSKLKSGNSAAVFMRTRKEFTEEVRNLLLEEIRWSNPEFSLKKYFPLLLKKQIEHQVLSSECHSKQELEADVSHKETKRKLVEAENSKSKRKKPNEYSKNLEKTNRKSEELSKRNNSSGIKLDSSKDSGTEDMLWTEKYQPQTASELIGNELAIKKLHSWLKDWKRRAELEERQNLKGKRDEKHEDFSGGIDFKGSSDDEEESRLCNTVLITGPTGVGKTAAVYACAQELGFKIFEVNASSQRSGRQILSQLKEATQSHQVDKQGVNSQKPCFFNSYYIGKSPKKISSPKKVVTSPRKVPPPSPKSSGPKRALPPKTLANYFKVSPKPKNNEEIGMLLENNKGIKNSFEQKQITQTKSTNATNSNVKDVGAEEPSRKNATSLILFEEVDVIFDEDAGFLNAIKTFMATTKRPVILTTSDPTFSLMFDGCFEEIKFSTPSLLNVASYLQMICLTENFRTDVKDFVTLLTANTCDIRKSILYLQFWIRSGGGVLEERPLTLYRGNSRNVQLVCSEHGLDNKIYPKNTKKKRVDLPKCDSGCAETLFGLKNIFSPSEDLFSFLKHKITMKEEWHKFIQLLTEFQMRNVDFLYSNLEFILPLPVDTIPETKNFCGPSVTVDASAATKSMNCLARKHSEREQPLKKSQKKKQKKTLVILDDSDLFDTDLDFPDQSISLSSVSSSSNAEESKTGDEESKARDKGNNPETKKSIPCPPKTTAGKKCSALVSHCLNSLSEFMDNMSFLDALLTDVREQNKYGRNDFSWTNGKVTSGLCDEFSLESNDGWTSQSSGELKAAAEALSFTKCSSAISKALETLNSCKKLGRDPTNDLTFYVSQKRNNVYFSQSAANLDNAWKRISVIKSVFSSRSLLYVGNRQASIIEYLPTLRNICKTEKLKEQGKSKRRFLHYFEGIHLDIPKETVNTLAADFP
Method in brief: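 Suppression of ELG1-luciferase signal was read by ONE-Glo luminescence in HEK293T reporter cells after 16 h at 37 C co-treatment with compound and 5-fluorouridine as DNA-damaging agent.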

[15] = molecular target: ATPase family AAA domain-containing protein 5 (Homo sapiens) (UniProt Q96QE3); assay: qHTS screen for small molecules that inhibit ELG1-dependent DNA repair in human embryonic kidney (HEK293T) cells expressing luciferase-tagged ELG1: Hit Confirmation using MMS Stimulated ELG1 (AID 624249); also: potency is read from the fitted curve at half-maximal effect; nearly all actives have a fitted effect of over 60% in size
Method in brief: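 Cells carrying luciferase-tagged ELG1 receive compound and DNA-damaging MMS (final concentration 10 µM) roughly five hours after seeding. Sixteen hours on, Amplight detects luciferase, and activity loss marks blocked ELG1 function.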

[16] = qHTS screen for small molecules that inhibit ELG1-dependent DNA repair: Hit Confirmation with MMS Viability (AID 624251);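 also: viability read 16 h after compound addition; % is scaled to controls: 0 for no effect and ±100 for the full control effect; nearly all actives have a fitted effect of over 60% in size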
Method in brief: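 MMS (final 10 µM) was co-dosed with compounds onto HEK293T cells carrying the ELG1-luc reporter; cell viability was quantified by CellTiter-Glo at 16 h.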

Cn1c(/C(C#N)=C/c2ccc(-c3ccc(S(N)(=O)=O)cc3)o2)nc2ccccc21
inactive: Potency [1] | Potency [2] | Potency [3] | Potency [4] | Potency [6]
active: Potency [5] 95.3 µM

COc1ccc2nc3ccccc3[n+]([O-])c2c1
inactive: Potency [2] | activation [4] 14% [at 17.1 µM, percent relative to cAMP agonist control] | Potency [5] | activity change, negative = inhibition [6] 32.7% [at 30.8 µM]
active: Potency [1] 18.3 µM | Potency [3] 79.4 µM

Cc1ccc(CNC(=O)c2c[nH]n3c(=O)c(Cc4ccc(F)cc4Cl)c(C)nc23)cc1
inactive: Potency [3] | Potency [4] | Potency [5] | Potency [7]
active: Potency [2] 67.5 µM

CCN1CCc2c(sc(NC(=O)c3ccc(S(=O)(=O)N4CCCCCC4)cc3)c2C(=O)NC)C1
inactive: Potency [2] | Potency [3] | Potency [4] | Potency [5] | Potency [7]

Cc1ccc([N+](=O)[O-])cc1S(=O)(=O)N1CCC(C)CC1
inactive: Potency [2] | Potency [3] | Potency [4] | Potency [5] | Potency [7]

COc1ccc(C(CC(=O)N2CCCC2)c2ccc(F)cc2)cc1 (configuration not stated)
inactive: Potency [2] | Potency [3] | activation [4] 0% [at 17.1 µM, percent relative to cAMP agonist control] | Potency [5] | activation [7] 0.37% [at 30.8 µM]

CN(C)c1ccc(/C=C(\C#N)C(=O)Nc2nc3c(s2)CCN(Cc2ccccc2)C3)cc1
active: Potency [3] 100 µM | Potency [4] 100 µM
inactive: Potency [1] | Potency [2] | Potency [5] | Potency [6]

O=C1OC(c2ccccc2)Sc2ccccc21 (configuration not stated)
inactive: Potency [2] | Potency [3] | activation [4] 4.47% [at 17.1 µM, percent relative to cAMP agonist control] | Potency [5] | activation [7] -3.76% [at 30.8 µM]

CCOc1ccc(CNC(=O)c2ccccc2NC(=O)c2nsc3ccccc23)cc1
inactive: Potency [2] | Potency [3] | Potency [4] | outcome [5] inactive [at 12.7 µM] | Potency [7]

Fc1ccc(N2N=C(c3cccs3)CC2c2ccccc2)cc1 (configuration not stated)
active: Potency [8] 28.2 µM
inactive: Potency [2] | Potency [3] | Potency [4] | Potency [5] | Potency [6]

C/C(=N\NC(=O)CC#N)c1cc2ccc(O)cc2oc1=O
inactive: Potency [2] | Potency [3] | activation [4] 2.05% [at 17.1 µM, percent relative to cAMP agonist control] | Potency [5] | activation [7] -21% [at 30.8 µM]

CCOc1cc(/C=C2/SC(=S)NC2=O)ccc1OC(=O)c1ccco1
inactive: Potency [3] | Potency [4] | Potency [7]
active: Potency [2] 37.9 µM | Potency [5] 16.9 µM

Cc1ccc(C)c(S(=O)(=O)N2CCN(C(=O)CCc3nc4ccccc4c(=O)[nH]3)CC2)c1
inactive: Potency [2] | Potency [3] | activation [4] 4.63% [at 17.1 µM, percent relative to cAMP agonist control] | Potency [5] | activation [7] 23.6% [at 30.8 µM]

CCOC(=O)c1cc2n(c1/N=C/N(C)C)-c1ccccc1C2=O
inactive: Potency [2] | Potency [3] | activation [4] 6.24% [at 17.1 µM, percent relative to cAMP agonist control] | Potency [5] | activity change, negative = inhibition [6] 1.53% [at 30.8 µM]
active: Potency [1] 5.8 µM

CCCCCCc1cc2cc(C(=O)NC)c(=N)oc2cc1O
inactive: activity change, negative = inhibition [9] -13% [at 17.2 µM] | outcome [10] | Potency [11] > 20.6 µM | Potency [2] | Potency [5] | Potency [6]
active: Potency [12] 3.98 µM | Potency [3] 89.1 µM | Potency [4] 100 µM

Cc1ccc(C(=O)NN2C(=O)/C(=C/c3cn(C)c4ccccc34)SC2=S)cc1
inactive: Potency [2] | Potency [3] | Potency [4] | Potency [5] | Potency [6]
active: Potency [1] 14.6 µM

N#Cc1c(N2CCCCC2)nc(N)c2c(N)nc(SCC(=O)O)cc12
inactive: Potency [3] | activation [4] 13.6% [at 17.1 µM, percent relative to cAMP agonist control] | Potency [5] | activity change, negative = inhibition [6] 35.9% [at 30.8 µM]
active: Potency [13] 19 µM | Potency [2] 31.6 µM

Brc1ccc(N/N=C(/N=Nc2nn[nH]n2)c2ccccc2)cc1
inactive: Potency [3] | Potency [4] | Potency [5] | Potency [7]
active: Potency [2] 33.8 µM

COc1ccc(-c2cc(C(=O)N(C)CC(=O)Nc3ccccc3Cl)c3ccccc3n2)cc1OC
active: Potency [14] 4.99 µM | Potency [15] 12.5 µM
inactive: outcome [16] | Potency [2] | Potency [3] | activation [4] 3.75% [at 17.1 µM, percent relative to cAMP agonist control] | Potency [5] | activity change, negative = inhibition [6] -9.19% [at 30.8 µM]

CC(=O)Nc1ccc(N=Cc2c(O)c(C(=O)Nc3ccccc3)cc3ccccc23)cc1
active: Potency [1] 16.3 µM
inactive: Potency [2] | Potency [3] | activation [4] -21% [at 17.1 µM, percent relative to cAMP agonist control] | Potency [5] | activity change, negative = inhibition [6] -16.4% [at 30.8 µM]

O=C(N/N=C/c1ccccc1Cl)c1[nH]c2ccc(Br)cc2c1-c1ccccc1
inactive: Potency [1] | Potency [2] | Potency [3] | Potency [5] | Potency [6]
active: Potency [4] 126 µM

N#C/C(=C\c1ccccn1)c1nc2ccccc2s1
active: Potency [2] 19 µM
inactive: Potency [1] | Potency [3] | Potency [4] | Potency [5] | Potency [6]
